High-throughput results: PubChem BioAssay, National Center for Advancing Translational Sciences (NCATS)
Most compounds without a hit are left out; they make up all but 0.87% or so of the library.
USP1 inh = Inhibitors of USP1/UAF1: Primary Screen; Ubiquitin carboxyl-terminal hydrolase 1 (Homo sapiens), O94782; recombinant USP1/UAF1, Ub-Rhodamine cleavage fluorescence; AID 743255, 2014; Potency, µM (doses to about 57.1 µM), hits mostly inhibitors; hit rate 0.23% among 390,000; also: nearly all actives have a fitted effect of over 60% in size
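1 nM enzyme complex + cpd, 15 min RT; start with Ub-Rho 150nM final; kinetic fluorescence ex 480/em 540, 6 reads q60 s. Buffer 50mM HEPES pH 7.8, 0.5mM EDTA, 0.1 mg/ml BSA, 1mM TCEP, 0.01% Tween-20.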
EPAC1 antagonist = qHTS for Antagonist of cAMP-regulated guanine nucleotide exchange factor 3 (EPAC1): primary screen | EPAC1 GEF assay, Rap1b-BODIPY-GDP exchange fluorescence | AID 720709, 2013 | hit rate 0.14% among 360,000 | Potency, µM (highest dose often 115 µM), usual class: inhibitors | Rap guanine nucleotide exchange factor 3 (Homo sapiens), O95398; also: nearly all actives have a fitted effect of over 50% in size
EPAC1 agonist = qHTS for Agonist of cAMP-regulated guanine nucleotide exchange factor 3 (EPAC1): primary screen | Rap guanine nucleotide exchange factor 3 (Homo sapiens), O95398 | AID 720707, 2013 | Potency, µM (titrated, usually from 154 µM), most hits filed as activators | EPAC1 agonist qHTS, biochemical assay; response scale: 100% = response to 6.5 mM cAMP | hit rate 0.073% among 360,000; also: nearly all actives have a fitted effect of over 60% in size
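EPAC1 100 nM, Rap1B–BODIPY-GDP 250 nM, unlabeled GDP 50 uM; compound titration; 5 min RT; kinetic read ex480/em540 at 5-min intervals ×30 min; data normalized to 6.5 mM cAMP agonist control.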
EPAC2 antag = qHTS for Antagonist of cAMP-regulated guanine nucleotide exchange factor 2 (EPAC2): primary screen. EPAC2 GEF exchange of Rap1B-BODIPY-GDP, fluorescence. AID 720708, 2013. hit rate 0.18% among 360,000. Potency, µM (series often up to 114 µM), hits mostly inhibitors. Rap guanine nucleotide exchange factor 4 (Homo sapiens), Q8WZA2; also: nearly all actives have a fitted effect of over 45% in size
EPAC2 ag = qHTS for Agonist of cAMP-regulated guanine nucleotide exchange factor 4 (EPAC2): primary screen. Rap guanine nucleotide exchange factor 4 (Homo sapiens), Q8WZA2. EPAC2 activation, biochemical qHTS; response scale: 100% = 6.5 mM cAMP response. Potency, µM (series often up to 154 µM), actives largely listed as activators. hit rate 0.079% among 360,000. AID 720711, 2013; also: nearly all actives have a fitted effect of over 50% in size
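Readout is BODIPY fluorescence (480 nm excitation, 540 nm emission), which falls as labeled GDP is exchanged off Rap1B. EPAC2 at 100 nM acted on 250 nM RAP1B-BODIPY-GDP with 50 uM GDP present.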
Coupling enz = qHTS Assay for Inhibitors of Fructose-1,6-bisphosphate Aldolase from Giardia Lamblia: Coupling assay counterscreen; AID 2472, 2010; coupling enzyme system counterscreen, AmpLite Red fluorescence; activity change, negative = inhibition, % at 58.2 µM, hits read low; hit rate 0.67% among 290,000; in the data active = activity change below about -30%
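Counterscreen of the coupled detection system alone, without aldolase: glyceraldehyde-3-phosphate coupling enzymes plus AmpLite Red readout. Compounds at 57.5 uM final, 10 min RT preincubation, 20 min RT reaction, fluorescence 525/598 nm.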
Of the large screens only hits and unclear results are named; the others gave an inactive call. Unless noted, calls follow the shape of the dose curve; as a rule, active = well fitted curve in the direction sought with a large enough effect; inconclusive = small, poorly fitted or top-dose-only effect, or another doubt; inactive = no such curve, though single readings can be large; an effect the other way counts as inactive or inconclusive.

Cc1cc(O)c(C=O)c2c1C(=O)Oc1c(C)c(O)c3c(c1O2)C(O)OC3=O (stereo not given)	none (no result: USP1 inh, EPAC1 antagonist, EPAC1 agonist, EPAC2 antag, EPAC2 ag)
CCCCn1c(NC(=O)c2ccco2)c(S(=O)(=O)c2ccc(C)cc2)c2nc3ccccc3nc21	USP1 inh inconclusive
CC1(C)CC(=O)C2=C(C1)c1c(ccc3ccccc13)NC2c1cc([N+](=O)[O-])cc([N+](=O)[O-])c1O (stereo not given)	USP1 inh inconclusive, EPAC1 antagonist 32µM, EPAC2 antag 79µM
COc1ccc(OC)c(C2CC(=O)N3CN(c4ccccc4F)CSC3=C2C#N)c1 (stereo not given)	Coupling enz -84
CCCCn1nnnc1SCC(=O)Nc1sc2c(c1C#N)CCCC2	none
CCOC(=O)CC(=O)CSc1nc(CC)c(C)cc1C#N	none
CC1CCC2=NN(C(=O)c3ccco3)C(O)(C(F)(F)F)C2C1 (stereo not given)	EPAC2 antag 50µM
CC(=O)N1CCc2c(sc(NC(=O)CS(=O)(=O)c3ccc(F)cc3)c2C(N)=O)C1	EPAC1 agonist 126µM (no result: Coupling enz)
Cc1ccc(-n2nc3ccc(NC(=O)/C=C/c4ccco4)cc3n2)cc1	EPAC1 antagonist 22µM
O=C1NN(c2ccccc2)C(=O)/C1=C\c1ccc(-c2cc([N+](=O)[O-])ccc2O)o1	EPAC2 antag 79.4µM
Cc1cnc(C(=O)NC(C)CCc2ccccc2)cn1 (stereo not given)	none
CC1=C(C(=O)OCc2ccc3c(c2)OCO3)C(c2ccccc2)NC(=O)N1 (stereo not given)	EPAC2 ag 100µM
Cc1ccsc1C1C2=C(CCCC2=O)Nc2ncnn21 (stereo not given)	Coupling enz -30
O=C(CSc1nc2ccc(N3CCOCC3)cc2c(=O)n1CCc1ccccc1)NCC1CCCO1 (stereo not given)	Coupling enz -31.5
O=C(NCc1ccccc1)C1(C(F)(F)F)C/C(=C/Cc2ccccc2)CCCO1 (stereo not given)	none (no result: USP1 inh, EPAC1 antagonist, EPAC1 agonist, EPAC2 antag, EPAC2 ag)
CCCCn1c(SCC(=O)NCCOC)nc2ccc(N3CCOCC3)cc2c1=O	Coupling enz -37.0
Cn1c(=O)c(/C=C/c2ccc(F)cc2)nc2ccccc21	none
COc1ccc(OC(C)C(=O)Nc2ccccc2C(F)(F)F)cc1 (stereo not given)	none
CC#CCCC(=O)N1C=Cc2ccccc2C1C#N (stereo not given)	none
COC1=CC(=O)C=C(OC)C1=O	Coupling enz -81
CCOC(=O)c1c(-c2ccco2)csc1N	Coupling enz -31
CN(C)CCNC(=O)c1ccc(COc2ccc(Cl)cc2Cl)cc1	none
O=C1/C(=C/c2ccc(O)c(O)c2)Oc2cc(O)ccc21	EPAC1 antagonist inconclusive
Cc1cc(Oc2cnn(C(C)(C)C)c(=O)c2Cl)cc(C(C)C)c1	none
COc1cccc(OC)c1C1=Nn2c(nnc2-c2ccccc2O)SC1	none (no result: USP1 inh, EPAC1 antagonist, EPAC1 agonist, EPAC2 antag, EPAC2 ag)
CCN1CCc2c(sc(NC(=O)c3ccc(S(=O)(=O)N(CC)c4ccccc4)cc3)c2C(N)=O)C1	USP1 inh 28µM, EPAC1 antagonist inconclusive (no result: Coupling enz)
O=C1c2ccccc2C(O)N1Cc1ccco1 (stereo not given)	none
Cc1c(Cl)cccc1N1C(=O)C(N2C(=O)c3cccc([N+](=O)[O-])c3C2=O)C1c1cccs1 (stereo not given)	Coupling enz -41.6
N#CC1=C2SCN(Cc3ccco3)CN2C(=O)CC1c1c(F)cccc1Cl (stereo not given)	USP1 inh 13µM, EPAC2 antag inconclusive
CCCOc1ccc2c(=O)c(-c3cc(C(=O)OC)oc3C)c(C)oc2c1	none
COc1cc(/C=N/N=C2/C(=O)Nc3ccccc32)ccc1O	none
Cc1nc2ccccc2c(=O)n1/N=C/c1ccccc1	none
CC(C)c1ccc(NC(=O)C2CCCN(S(=O)(=O)c3cccc4nonc34)C2)cc1 (stereo not given)	none (no result: EPAC1 antagonist, EPAC1 agonist, EPAC2 antag, EPAC2 ag, Coupling enz)
O=C(Oc1ccc2c(c1)O/C(=C\c1ccncc1)C2=O)c1cccs1	none
COc1ccccc1/C=c1\sc2nc(-c3ccco3)nn2c1=O	none
CN1CCc2c(sc(NC(=O)CS(=O)(=O)c3ccc(F)cc3)c2C(N)=O)C1	none (no result: Coupling enz)
O=C1/C(=C\c2cccs2)Sc2ccc3ccccc3c21	USP1 inh 32µM
